Test results from PubChem BioAssay (NCI).
This is part of a sample that, as a whole, favours compounds with a hit. Of some 79,000 tested, about 15% had one in any assay. Unmarked numbers belong to inactive results. Active and inactive are the calls of the source. No stated cut-off is given here; in the data, active means growth inhibition above about 70%; inactive means the rest.

Columns and labels:
[1] = NCI Yeast Anticancer Drug Screen. Data for the rad50 strain (AID 155);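 further: 0% = growth of vehicle-only cultures of the same strain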; conditions: S. cerevisiae rad50 strain growth inhibition, active compounds read high
How it was run: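 Genetically altered yeast (DNA repair pathway); compound treatment; growth inhibition vs vehicle ctrl.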

[2] = NCI Yeast Anticancer Drug Screen. Data for the mec2-1 strain (AID 157); conditions: S. cerevisiae mec2-1 strain, active compounds read high
How it was run: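 mec2-1 yeast strain, carrying an alteration in DNA damage repair or cell cycle control, was exposed to compounds; growth inhibition was measured relative to vehicle-treated controls.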

[3] = NCI Yeast Anticancer Drug Screen. Data for the sgs1 mgt1 strain (AID 161);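 further: 0% = growth of cultures given vehicle only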; conditions: S. cerevisiae sgs1 mgt1 strain, active compounds read high
How it was run: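 Yeast cells carrying a defined DNA-repair defect were exposed to test compounds. Growth inhibition was measured relative to vehicle-treated controls.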

[4] = NCI Yeast Anticancer Drug Screen. Data for the cln2 rad14 strain (AID 165);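 further: 0% = growth equal to vehicle treated cultures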; conditions: S. cerevisiae cln2 rad14 strain, active compounds read high
How it was run: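 Yeast carrying cln2 and rad14 alterations (cell cycle control and DNA damage repair) were exposed to compounds. Growth inhibition was measured against vehicle-treated controls.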

[5] = NCI Yeast Anticancer Drug Screen. Data for the bub3 strain (AID 167); conditions: S. cerevisiae bub3 mutant strain, active compounds read high
How it was run: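 Yeast carrying a defined mutation is treated with each compound, and growth is compared with that of vehicle-exposed cells to give inhibition.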

[6] = NCI Yeast Anticancer Drug Screen. Data for the mlh1 rad18 strain (AID 175); conditions: S. cerevisiae mlh1 rad18 strain growth inhibition, active compounds read high
How it was run: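 Growth inhibition of the yeast strain was measured after compound exposure and expressed relative to vehicle-treated controls. The strain carries defined defects in DNA damage repair.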

[7] = at 5.0 µM (retest, dose inferred, filed as 0.5)
[8] = at 50.0 µM (retest, dose inferred, filed as 5.0)

SMILES | growth inhibition [1, 7] | growth inhibition [1, 8] | growth inhibition ([1]; at 50.0 µM) | growth inhibition [2, 7] | growth inhibition [2, 8] | growth inhibition ([2]; at 50.0 µM) | growth inhibition [3, 7] | growth inhibition [3, 8] | growth inhibition ([3]; at 50.0 µM) | growth inhibition [4, 7] | growth inhibition [4, 8] | growth inhibition ([4]; at 50.0 µM) | growth inhibition [5, 7] | growth inhibition [5, 8] | growth inhibition ([5]; at 50.0 µM) | growth inhibition [6, 7] | growth inhibition [6, 8] | growth inhibition ([6]; at 50.0 µM)
Cc1cc(C)n2nc(N)c(C#N)c2c1C#N | -2% | 1% | 17.2% | 1% | 0% | 7.85% | 2% | 8% | 0.85% | -2% | 2% | 11.7% | -1% | -3% | 47.7% | -1% | 7% | 62%
Cc1ccccc1N=Nc1sc(N)nc1-c1ccccc1 | -6% | 94% (active) | 33.5% | 8% | 98% (active) | 22.2% | -2% | 95% (active) | 54.8% | -1% | 88% (active) | -4.85% | -7% | 98% (active) | 30.6% | -1% | 95% (active) | 43.7%
O=C1C=CC(=O)c2nc3c(nc21)[nH]c1ccccc13 | -9% | 91% (active) | 95.7% (active) | -12% | 94% (active) | 95.4% (active) | -23% | 95% (active) | 94.7% (active) | -20% | 94% (active) | 93.5% (active) | -41% | 93% (active) | 91.4% (active) | -44% | 92% (active) | 95.5% (active)
Cc1ccc(S(=O)(=O)N/N=C2\CC(C)OC3=C2CCCCCC3)cc1 (configuration not stated) | 13% | 95% (active) | 75.5% (active) | 0% | 94% (active) | 79.3% (active) | 1% | 93% (active) | 61.1% | -3% | 92% (active) | 77.5% (active) | 1% | 95% (active) | 75.6% (active) | 31% | 95% (active) | 67.8%
Clc1ccc2ccc3cccnc3c2n1 | 9% | 95% (active) | -38.5% | 7% | 97% (active) | -9.5% | 0% | 86% (active) | -13.2% | -4% | 92% (active) | 7.9% | -7% | 98% (active) | 20.4% | 3% | 94% (active) | -25.1%
CC(C)/C=C1\CCC(CN2CCOCC2)C1=O (configuration not stated) | 24% | 36% | 72.1% (active) | 18% | 26% | 28.4% | 22% | 44% | 48.7% | 23% | 20% | 30.9% | 17% | 62% | 30.6% | -5% | 71% (active) | 67.2%
O=C(O)Cc1c[nH]c2ccccc12 | 46% | -3% | 51% | 31% | 7% | 64% | 42% | -2% | 94% (active) | 9% | -12% | 49% | 85% (active) | -8% | 92.5% (active) | 84% (active) | -2% | 91.2% (active)
CC(C)(C)N1OC2(c3ccccc3)OC3N(C(C)(C)C)OC4(c5ccccc5)OC1C2(c1ccccc1)C34c1ccccc1 (configuration not stated) | -4% | 99% (active) | 93.7% (active) | -2% | 100% (active) | 97.9% (active) | -5% | 99% (active) | 72% (active) | 4% | 99% (active) | 98% (active) | 1% | 99% (active) | 99.2% (active) | 0% | 99% (active) | 96% (active)
c1ccc2c(c1)Cc1cc3ccccc3nc1-2 | 13% | 97% (active) | 96.5% (active) | 18% | 97% (active) | 86.5% (active) | 13% | 98% (active) | 87.1% (active) | -9% | 90% (active) | 92% (active) | 10% | 94% (active) | 89.7% (active) | 28% | 99% (active) | 97.2% (active)
Clc1c2ccccc2cc2cccnc12 | 17% | 90% (active) | 50.2% | 7% | 26% | 54.6% | 6% | 81% (active) | 48.8% | 3% | 40% | 36% | 3% | 71% (active) | 76% (active) | 17% | 86% (active) | 67.2%
CCC1CN2CCc3cc(OC)c(OC)cc3C2CC1CC1c2cc(OC)c(OC)cc2CCN1C(=O)C(Cc1c[nH]c2ccccc12)NC(=O)OC(C)(C)C (configuration not stated) | -4% | 97% (active) | 96.8% (active) | -6% | 98% (active) | 88.3% (active) | -5% | 49% | 53% | -13% | 98% (active) | 93.5% (active) | -5% | 98% (active) | 59.5% | -3% | 98% (active) | 93.8% (active)
CCOC(=O)Cc1csc2[n+]1C(=O)/C(=C/c1ccc(OC)c(OC)c1)S2 | -11% | 11% | 95.2% (active) | -14% | 10% | 94.2% (active) | -11% | 14% | 94.2% (active) | -1% | 8% | 93% (active) | -22% | -2% | 95.7% (active) | -17% | 17% | 93% (active)
COc1ccc2ccc(/C=C/[N+](=O)[O-])cc2c1OC | 48% | 98% (active) | 55.1% | 40% | 99% (active) | 88.2% (active) | 53% | 99% (active) | 34.8% | 41% | 99% (active) | 37.9% | 67% | 99% (active) | 85.3% (active) | 37% | 98% (active) | 67.6%
O=C1c2cc(Br)cc(Br)c2NCCC1(Br)Br | 99% (active) | 98% (active) | 97.7% (active) | 98% (active) | 100% (active) | 99.1% (active) | 100% (active) | 99% (active) | 97.8% (active) | 99% (active) | 98% (active) | 98% (active) | 99% (active) | 98% (active) | 97.5% (active) | 100% (active) | 98% (active) | 98.5% (active)
CCOc1ccc2c(c1)[n+]([O-])c(-c1ccc([N+](=O)[O-])cc1)c(N)[n+]2[O-] | 22% | 82% (active) | 95% (active) | 41% | 90% (active) | 80.5% (active) | 38% | 96% (active) | 96% (active) | 21% | 76% (active) | 94.3% (active) | 65% | 94% (active) | 96% (active) | 56% | 93% (active) | 97.4% (active)
[C-]#[N+]C(C)(c1ccccc1)c1ccccc1 | -117% | 70% (active) | 95.5% (active) | -34% | 47% | 93.2% (active) | -48% | 79% (active) | 95.5% (active) | -59% | 47% | 90.1% (active) | -45% | 80% (active) | 94.2% (active) | -101% | 76% (active) | 94.4% (active)
CC(=O)NNc1ccc(Cl)cc1[N+](=O)[O-] | 18% | 30% | 51% | -5% | 26% | 25.3% | -6% | 20% | 12.1% | 5% | 4% | 44.1% | 3% | 19% | 77.3% (active) | 28% | 69% | 91% (active)
COC(=O)C1C(c2ccccc2)=N[C@@H](c2ccccc2)[C@H]1C(=O)OC (some centres not stated) | 2% | -3% | 17.4% | 3% | -2% | -2.15% | 9% | 3% | 17.1% | 6% | 7% | 23.2% | 6% | 32% | 3.55% | 1% | 0% | 76.7% (active)
COc1ccc(CNc2nc3cc(C(F)(F)F)ccc3nc2C)cc1OC | -9% | 22% | 87.8% (active) | -34% | 39% | 91.3% (active) | 6% | 38% | 91.4% (active) | 11% | 74% (active) | 92.7% (active) | -30% | 18% | 89.7% (active) | -19% | 18% | 89.2% (active)
